In PubChem BioAssay (EPA / NIEHS):
“And” between values parts separate entries of the source, which are not always exact repeats. Equal entries are not always repeated. Results filed as inconclusive are left out. The source made the active and inactive calls. The calls were made as follows, unless noted: active = hit-call score of the fitted dose curve at least 0.9, where 1 is the maximum; inactive = score below 0.9.

How the values were obtained:
[1] = CCTE_Mundy_HCI_Cortical_NOG_NeuronCount: CCTE's Neurite Outgrowth Assay in rat cortical cells for Neuron Count, Mundy Lab (AID 2284236; active = hit-call score of the fitted dose curve at least 0.9, where 1 is the maximum;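 also: neurons counted by imaging betaIII-tubulin and Hoechst stained cortical cells; cells exposed to compound for about 48 hours before fixation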)
How it was run: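 Read-out: neuron number by high-content imaging of betaIII-tubulin (Alexa Fluor-488) and Hoechst-labelled rat primary cortical cells.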

[2] = CCTE_Mundy_HCI_Cortical_NOG_BPCount: CCTE's Neurite Outgrowth Assay in rat cortical cells for Branch Point Count, Mundy Lab (AID 2284237);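 as to AC50: branch points counted about two days after chemical exposure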
How it was run: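 Measured 50.33 h after dosing, this morphology endpoint uses rat primary cortical cultures labelled for betaIII-tubulin. Branch points are quantified by high-content imaging, with DMSO as negative control and baseline.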

[3] = CCTE_Mundy_HCI_hNP1_Casp3_7: CCTE's Caspase-Glo 3/7 Assay in human neuroprogenitor cells for Apoptosis, Mundy Lab (AID 2284240)
How it was run: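 Luminescent caspase-3/7 readout, 26.5 h post-dose, in human neural progenitor cells from WA09 embryonic stem cells. Cells grew 40–44 h at 37 °C, 5% CO2 before chemical addition. Activity analysed as signal increase over DMSO baseline.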

[4] = CCTE_Mundy_HCI_hNP1_CellTiter: CCTE's Cell Titer-Glo 2 Assay in human neuroprogenitor cells for Viability, Mundy Lab (AID 2284241; active = hit-call score of the fitted dose curve at least 0.9, where 1 is the maximum;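 as to AC50: a hit is a drop in ATP luminescence versus DMSO meaning reduced viability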)
How it was run: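 Viability read as luminescent ATP content (CellTiter-Glo, 30 min room temperature) twenty-four hours after dosing, relative to DMSO. Cells: WA09-derived hNP1 neuroprogenitors on poly-L-ornithine/laminin, plated 40 to 44 hours before chemical.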

[5] = CCTE_Mundy_HCI_Cortical_Synap_Neur_Matur_NeuronCount: CCTE's Synaptogenesis and Neurite Maturation Assay in rat cortical cells for Neuron Count, Mundy Lab (AID 2284242; active = hit-call score of the fitted dose curve at least 0.9, where 1 is the maximum;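 as to AC50: hits reduce neuron count versus DMSO baseline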)
How it was run: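 Measured at DIV 12: fluorescently labelled neurons (Hoechst nuclei, MAP2) in rat primary cortical cultures, counted by high-content imaging. AraC suppressed glia from DIV 5; DMSO served as negative control.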

[6] = read-out: Collagen I, COL1A1 (gene 1277); experiment: BSK_MyoF_CollagenI: BioMAP Diversity Plus: MyoF Assay for Collagen I Biomarker Activity (AID 2284238); conditions: primary human lung fibroblasts
How it was run: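 Lung fibroblasts (human primary) dosed, 24 h; Collagen I by ELISA; positive-direction fit vs DMSO control. Parallel SRB total-protein staining (0.1% SRB, 10% TCA fixation, 560 nm) flags overt cytotoxicity.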

[7] = read-out: Collagen III, COL3A1 (gene 1281); experiment: BSK_MyoF_CollagenIII: BioMAP Diversity Plus: MyoF Assay for Collagen III Biomarker Activity (AID 2284239); conditions: primary human lung fibroblasts
How it was run: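 ELISA read-out of collagen III from human lung fibroblasts after 24 h of chemical treatment. The DMSO control served as negative control and baseline, with values fitted in the positive direction.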

[8] = read-out: Interleukin 17F (IL17F), IL17F (gene 112744); experiment: BSK_BT_xIL17F: BioMAP Diversity Plus: BT Assay for Interleukin 17F (IL17F) Biomarker Activity (AID 2284243); conditions: primary human B cells with PBMC
How it was run: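 Compound was added to co-cultures of human B cells and PBMC. After 24 hours, IL-17F released into the medium was measured with LumineX xMAP technology. Responses were then fitted upward relative to DMSO.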

[9] = read-out: Actin alpha 1 (ACTA1), ACTA1 (gene 58); experiment: BSK_MyoF_ACTA1: BioMAP Diversity Plus: MyoF Assay for Actin alpha 1 (ACTA1) Biomarker Activity (AID 2284244); conditions: primary human lung fibroblasts
How it was run: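 MyoF fibroblast system (human lung); a-SMA quantified via ELISA at 24 h; DMSO-normalised, gain-of-signal endpoint.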

[10] = read-out: Interleukin 2 (IL2), IL2 (gene 3558); experiment: BSK_BT_xIL2: BioMAP Diversity Plus: BT Assay for Interleukin 2 (IL2) Biomarker Activity (AID 2284245); conditions: primary human B cells with PBMC
How it was run: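 Co-cultures of primary human B cells and PBMC are treated with chemical and sampled at 24 h. IL-2 secretion is quantified by Luminex xMAP, with DMSO-treated wells as baseline.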

[11] = read-out: Basic fibroblast growth factor (bFGF), FGF2 (gene 2247); experiment: BSK_MyoF_bFGF: BioMAP Diversity Plus: MyoF Assay for Basic fibroblast growth factor (bFGF) Biomarker Activity (AID 2284246); conditions: primary human lung fibroblasts
How it was run: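 Fibroblasts from human lung, 24 h dosing. bFGF by ELISA; gain of signal over DMSO.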

[12] = read-out: Collagen IV, COL4A1 (gene 1282); experiment: BSK_MyoF_CollagenIV: BioMAP Diversity Plus: MyoF Assay for Collagen IV Biomarker Activity (AID 2284247); conditions: primary human lung fibroblasts
How it was run: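 Lung fibroblasts (human primary) treated with chemicals were assayed after 24 h for Collagen IV using an ELISA, with DMSO serving as negative control and baseline for a positive-direction fit.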

[13] = read-out: Monokine induced gamma interferon (MIG), CXCL9 (gene 4283); experiment: BSK_KF3CT_MIG: BioMAP Diversity Plus: KF3CT Assay for Monokine induced gamma interferon (MIG) Biomarker Activity (AID 2284248); conditions: primary human keratinocytes with fibroblasts
How it was run: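 KF3CT system: keratinocyte/fibroblast co-culture, 24 h post-dose, MIG by ELISA; activity vs DMSO, positive fitting direction.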

[14] = read-out: Vascular cell adhesion molecule 1 (VCAM1), VCAM1 (gene 7412); experiment: BSK_BF4T_VCAM1: BioMAP Diversity Plus: BF4T Assay for Vascular cell adhesion molecule 1 (VCAM1) Biomarker Activity (AID 2284249); conditions: primary human bronchial epithelial cells with fibroblasts
How it was run: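 Cell-surface VCAM-1 quantified by ELISA after 24 h chemical exposure of human bronchial epithelial/dermal fibroblast co-cultures, with SRB staining in parallel wells for cytotoxicity; DMSO baseline, positive-direction fitting.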

[15] = read-out: Collagen I, COL1A1 (gene 1277); experiment: BSK_hDFCGF_CollagenI: BioMAP Diversity Plus: hDFCGF Assay for Collagen I Biomarker Activity (AID 2284250); conditions: primary human foreskin fibroblasts
How it was run: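 Readout: Collagen I by ELISA after 24 h compound treatment of primary human foreskin fibroblasts. Endpoint analysed for increases relative to DMSO; total protein by SRB in parallel wells flagged cytotoxicity.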

[16] = read-out: Interferon-inducible T-cell alpha chemoattractant (ITAC), CXCL11 (gene 6373); experiment: BSK_hDFCGF_ITAC: BioMAP Diversity Plus: hDFCGF Assay for Interferon-inducible T-cell alpha chemoattractant (ITAC) Biomarker Activity (AID 2284251); conditions: primary human foreskin fibroblasts
How it was run: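 Measured by ELISA, the chemokine level serves as the endpoint in human skin fibroblast primary cultures 24 h after compound addition. Increases relative to DMSO-treated wells define activity.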

[17] = read-out: Plasminogen activator inhibitor-1 (PAI1), SERPINE1 (gene 5054); experiment: BSK_KF3CT_PAI1: BioMAP Diversity Plus: KF3CT Assay for Plasminogen activator inhibitor-1 (PAI1) Biomarker Activity (AID 2284252); conditions: primary human keratinocytes with fibroblasts
How it was run: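 In this co-culture of primary human keratinocytes and foreskin fibroblasts, PAI-1 was measured by ELISA at 24 h and fitted upward from DMSO.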

[18] = read-out: Monocyte Chemoattractant Protein-1 (MCP1), CCL2 (gene 6347); experiment: BSK_IMphg_MCP1: BioMAP Diversity Plus: IMphg Assay for Monocyte Chemoattractant Protein-1 (MCP1) Biomarker Activity (AID 2284253); conditions: primary human endothelial cells with macrophages
How it was run: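 ELISA readout of MCP-1 at 24 hours in IMphg co-cultures of venular endothelial cells and macrophages, normalised to DMSO; parallel cultures stained with sulforhodamine B for overt cytotoxicity.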

[19] = read-out: Interleukin-8 (IL8), CXCL8 (gene 3576); experiment: BSK_KF3CT_IL8: BioMAP Diversity Plus: KF3CT Assay for Interleukin-8 (IL8) Biomarker Activity (AID 2284254); conditions: primary human keratinocytes with fibroblasts
How it was run: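 Chemicals were added to co-cultured human keratinocytes and foreskin fibroblasts, incubated 24 h, then IL-8 was quantified by ELISA. Cytotoxicity was tracked by sulforhodamine B total-protein staining in parallel cultures.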

[20] = read-out: Macrophage Inflammatory Protein-1 Alpha (MIP1a), CCL3 (gene 6348); experiment: BSK_IMphg_MIP1a: BioMAP Diversity Plus: IMphg Assay for Macrophage Inflammatory Protein-1 Alpha (MIP1a) Biomarker Activity (AID 2284255); conditions: primary human endothelial cells with macrophages
How it was run: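 MIP-1a protein levels were quantified by ELISA after 24 h treatment of human endothelial cell–macrophage co-cultures, compared with DMSO. Parallel cultures were fixed with TCA and stained with 0.1% SRB to gauge overt cytotoxicity.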

**Q.** Which AC50 [1] does the source give for `ClC1=C(Cl)[C@]2(Cl)[C@@H]3[C@@H](Cl)[C@H]4O[C@H]4[C@@H]3C1(Cl)C2(Cl)Cl` here?
**A.** Its AC50 is 34.2 µM (active).

**Q.** And the AC50 [2]?
**A.** The AC50 was 9.79 µM (active).

**Q.** And the AC50 [3]?
**A.** Its AC50 is 30.3 µM (active).

**Q.** What about the AC50 [4] of the same compound?
**A.** The AC50 was 35.9 µM (active).

**Q.** What about the AC50 [5] of the same compound?
**A.** Its AC50 is 7.22 µM (active).

**Q.** Which results are given for `NS(=O)(=O)C(F)(F)C(F)(F)C(F)(F)C(F)(F)C(F)(F)C(F)(F)C(F)(F)C(F)(F)F`?
**A.** AC50 [6]: 22.6 µM (active); AC50 [7]: 26.2 µM (active) and 28.7 µM (active); outcome [3]: inactive; AC50 [8]: 35.5 µM (active) and 45.9 µM (active); AC50 [9]: 10.9 µM (active) and 12 µM (active); outcome [10]: inactive; AC50 [11]: 45.6 µM (active) and 45.4 µM (active); AC50 [12]: 7.27 µM (active) and 7.31 µM (active); AC50 [13]: 27.9 µM (active) and 51.6 µM (active); AC50 [14]: 24.8 µM (active) and 23.3 µM (active); outcome [15]: inactive; AC50 [16]: 8.34 µM (active) and 8.29 µM (active); AC50 [17]: 40.7 µM (active) and 21.7 µM (active); AC50 [18]: 45.2 µM (active) and 50.4 µM (active); AC50 [19]: 37.2 µM (active) and 22.3 µM (active); AC50 [20]: 54.8 µM (active) and 43.3 µM (active)

**Q.** Which AC50 [1] does the source give for `CCOP(=S)(OCC)SCSC(C)(C)C` here?
**A.** The AC50 was 68.1 µM (active).

**Q.** And the outcome [3]?
**A.** The outcome was “inactive”.

**Q.** What about the outcome [4] of the same compound?
**A.** The outcome was “inactive”.

**Q.** And the AC50 [5]?
**A.** Its AC50 is 9.92 µM (active) and 25.5 µM (active).

**Q.** What does the source list for `O=C(O)C(F)(F)C(F)(F)C(F)(F)C(F)(F)C(F)(F)C(F)(F)C(F)(F)C(F)(F)F`?
**A.** AC50 [6]: 37.9 µM (active) and 34.1 µM (active); AC50 [7]: 46.8 µM (active) and 47.6 µM (active); outcome [8]: inactive; AC50 [9]: 30 µM (active) and 40.3 µM (active); outcome [10]: inactive; outcome [11]: inactive; AC50 [12]: 18.9 µM (active) and 13.9 µM (active); outcome [13]: inactive; AC50 [14]: 12.9 µM (active) and 11 µM (active); outcome [15]: inactive; AC50 [16]: 47.9 µM (active) and 47.8 µM (active); AC50 [17]: 48.2 µM (active) and 41.7 µM (active); outcome [18]: inactive; outcome [19]: inactive; outcome [20]: inactive

**Q.** Which results are given for `C=CC(N)=O`?
**A.** outcome [2]: inactive; outcome [3]: inactive; outcome [4]: inactive; outcome [5]: inactive

**Q.** For `O=S(=O)(O)C(F)(F)C(F)(F)C(F)(F)C(F)(F)C(F)(F)C(F)(F)F`, which outcome [1] is on record?
**A.** The outcome was “inactive”.

**Q.** What about the outcome [2] of the same compound?
**A.** Its outcome is “inactive”.

**Q.** What about the outcome [6] of the same compound?
**A.** Its outcome is “inactive”.

**Q.** What about the outcome [7] of the same compound?
**A.** The outcome was “inactive”.

**Q.** And the outcome [3]?
**A.** Its outcome is “inactive”.

**Q.** What about the outcome [4] of the same compound?
**A.** The outcome was “inactive”.

**Q.** And the outcome [8]?
**A.** The outcome was “inactive”.

**Q.** And the outcome [9]?
**A.** The outcome was “inactive”.

**Q.** And the outcome [10]?
**A.** The outcome was “inactive”.

**Q.** What about the outcome [11] of the same compound?
**A.** Its outcome is “inactive”.

**Q.** What about the outcome [12] of the same compound?
**A.** Its outcome is “inactive”.

**Q.** What about the outcome [13] of the same compound?
**A.** Its outcome is “inactive”.

**Q.** And the outcome [14]?
**A.** Its outcome is “inactive”.

**Q.** What about the outcome [15] of the same compound?
**A.** Its outcome is “inactive”.

**Q.** What about the outcome [16] of the same compound?
**A.** The outcome was “inactive”.

**Q.** What about the outcome [17] of the same compound?
**A.** The outcome was “inactive”.

**Q.** And the outcome [18]?
**A.** The outcome was “inactive”.

**Q.** And the outcome [19]?
**A.** The outcome was “inactive”.

**Q.** And the outcome [20]?
**A.** Its outcome is “inactive”.

**Q.** With `ClC1=C(Cl)[C@]2(Cl)[C@@H]3[C@@H]4C[C@@H]([C@H]5O[C@@H]45)[C@@H]3[C@@]1(Cl)C2(Cl)Cl` as the compound, how does the AC50 [1] read?
**A.** The AC50 was 21.7 µM (active).

**Q.** And the AC50 [3]?
**A.** Its AC50 is 15 µM (active).

**Q.** And the AC50 [5]?
**A.** The AC50 was 25 µM (active).
